73 compounds from PubChem BioAssay AID1825 (The Scripps Research Institute Molecular Screening Center, 2009) can be followed below.

A word on the inhibition: it is the change of the read-out against control, counted positive when it falls.

Each structure is given as a SMILES string. Screen size: about 290,000 compounds; about 2,300 (0.79%) were called active. No stated cut-off is given here; in the data, active means inhibition above about 22%; inactive means the rest. The full list was thinned out, with actives kept by preference.

The nature of the experiment: cytotoxicity in IEC-6 intestinal epithelial cells, primary screen, cytotoxicity control for KLF5 inhibitor project, cell-based, luminescence (AID 1825).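 Further: 0% = plate median of test compound wells and 100% = cytotoxic reference compound wells.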 The following applies: IEC-6 cytotoxicity, luminescence viability; at 5 µM; stronger effect = higher value.
Take `c1ccc(-n2nnnc2-c2cccnc2)cc1`: the inhibition is 4.3% (inactive).

As to `COc1cc(Br)c(-c2sc(Nc3ccccc3)n[n+]2-c2ccccc2)cc1OC`, the inhibition is -5.7% (inactive).

Turning to `COc1ccccc1N1CCN(C(=O)c2cc(=O)c3cc(C)ccc3o2)CC1`, the inhibition is 17.9% (inactive).

`COc1ccc(NC(=O)c2cccc(NC(=O)c3ccco3)c2)c(OC)c1`: the inhibition was 4.3% (inactive).

In the case of `Cc1cc2c(cc1S(=O)(=O)CCC(=O)NCc1ccccc1)OCC(=O)N2`, the inhibition was 11% (inactive).

With `Cn1nccc1C(=O)NC1CCCc2c1cnn2-c1ccccc1F` (stereo not drawn), the inhibition was 25.7% (active).

For `O=C(c1n[nH]c2c1CCC2)N1CCCC(Nc2cccc(F)c2)C1` (stereo not drawn), the inhibition is -8.3% (inactive).

As to `Cc1cc(C)n2nc(SCC(N)=O)nc2n1`, the inhibition was 4.6% (inactive).

Take `COc1cccc(CNC(=O)CCC2CCCN(C(=O)c3ccc(F)c(Cl)c3)C2)c1` (stereo not drawn): the inhibition was 1.1% (inactive).

Turning to `CN(NC(=O)c1ccccc1)c1nc2ccccc2nc1C(F)(F)F`, the inhibition was -0.3% (inactive).

As to `COc1ccc(NC(=O)c2cccc3c2C(=O)N(CC2CCCO2)C3)cc1OC` (stereo not drawn), the inhibition is -0.8% (inactive).

In the case of `C[N+](C)(C)CCNC(=O)c1cc[n+](Cc2ccccc2)c(/C=N/O)c1`, the inhibition is -6.3% (inactive).

`Cc1onc(NC(=O)c2ccc([N+](=O)[O-])o2)c1Br`: the inhibition was 46.1% (active).

Consider `Cc1ccc(C)c(NC(=O)C2Cc3ccccc3CN2C(=O)OCc2ccccc2)c1` (stereo not drawn), for which the inhibition is -6.3% (inactive).

Regarding `Cn1c(=O)c2c(nc(NCCc3ccccc3)n2Cc2ccccc2)n(C)c1=O`, the inhibition is -1.8% (inactive).

As to `CC1CC(C)CN(C(=O)CCNC(=O)Cn2cnc3ccccc3c2=O)C1` (stereo not drawn), the inhibition is 0.9% (inactive).

As to `CCC1=Nc2cc(C(=O)NCCN3CCCC3)ccc2Sc2ccc(C)cc21`, the inhibition was 2.7% (inactive).

Regarding `C=CCC1(CC=C)CCCN1C(=O)c1cc(COc2ccc(-n3cncn3)cc2)on1`, the inhibition is 22.6% (active).

As to `Cn1c(Nc2cccc(Cl)c2)nc2ccccc21`, the inhibition is 4.2% (inactive).

For `C/C(=N\NC(=O)c1ccoc1C)c1ccccc1O`, the inhibition is 98.7% (active).

With `COCCN1C(=O)C(=O)/C(=C(/O)c2ccc(S(=O)(=O)N3CCOCC3)cc2)C1c1ccc(O)c(OC)c1` (stereo not drawn), the inhibition was -5.5% (inactive).

For the compound `O=C(Nn1cnnc1)c1cc(Cl)ccc1Cl`, the inhibition was 1.3% (inactive).

Take `COc1ccc(Nc2cc(C)nc(-n3nc(C)cc3C)n2)cc1`: the inhibition was 84.8% (active).

`CC1CN(C(=S)Nc2ccccc2F)CC(C)O1` (stereo not drawn): the inhibition was 1.8% (inactive).

Regarding `CCN(C(=O)C1CCCN(c2nc(-c3ccc(OC)cc3)no2)C1)c1ccc(OC)cc1` (stereo not drawn), the inhibition is -1.6% (inactive).

For the compound `O=C(CN1C(=O)C2C3C=CC(C3)C2C1=O)NCC1COc2ccccc2O1` (stereo not drawn), the inhibition is -0.7% (inactive).

With `Cc1[nH]n(-c2ccccc2)c(=O)c1/C=N/NC(=O)c1ccoc1C`, the inhibition was 1.8% (inactive).

Take `Cc1cccc(C(=O)Nc2ccc(C(=O)N/N=C/c3cccc(C)n3)cc2)c1`: the inhibition is 1.5% (inactive).

Turning to `Cn1cccc1/C=N/NC(=O)c1ccc(OC(F)(F)C(F)F)cc1`, the inhibition was 2.6% (inactive).

On to `COC(=O)C(C)Sc1nc2c(c(=O)n(C)c(=O)n2C)n1Cc1cccc(C)c1` (stereo not drawn), for which the inhibition was -2.6% (inactive).

For `O=C(Nc1ccccc1Cl)Nn1cnnc1`, the inhibition was 0.2% (inactive).

With `Cc1cc(C)n2nc(C(=O)NC(C)(C)C)nc2n1`, the inhibition is 3.3% (inactive).

Consider `Cc1ccc(-n2ncc3c2CCCC3NC(=O)c2cnccn2)cc1C` (stereo not drawn), for which the inhibition is 3.7% (inactive).

Take `CC(=O)NC1=NN(C(C)=O)C(C)(c2ccc(C)cc2)S1` (stereo not drawn): the inhibition was -3.8% (inactive).

In the case of `CC(C)[C@@H]1COC(c2cccc(C3=N[C@H](C(C)C)CO3)c2)=N1`, the inhibition was 2.1% (inactive).

In the case of `Cc1ccc(NC(=O)CN(C)C(=O)c2ccc(Br)o2)cc1`, the inhibition was -4.8% (inactive).

With `COc1ccc(N2CCN(C(=O)[C@@H](NC(=O)c3cc(OC)cc(OC)c3)C(C)C)CC2)cc1`, the inhibition was -4.9% (inactive).

Turning to `Cc1nn2c(NCCN(C)C)c3c(nc2c1-c1ccccc1)CCC3`, the inhibition was 25% (active).

Regarding `CCOc1ccccc1CNS(=O)(=O)c1cc(-c2cc(C)no2)ccc1C`, the inhibition was 2.7% (inactive).

For `CCOC(=O)c1cc(-c2nnc(-c3cc(OC)c(OC)c(OC)c3)o2)c(C)nc1C`, the inhibition is -3.1% (inactive).

Turning to `CCN(CC)c1ccc(NC(=O)c2ccc(Cl)nc2)cc1`, the inhibition is 55.7% (active).

For the compound `Cc1cc(C(=O)CCl)c(C)n1CC1COc2ccccc2O1` (stereo not drawn), the inhibition is -0.4% (inactive).

For the compound `CN1CCN(c2ccc(NC(=O)c3ccccc3)cc2)CC1`, the inhibition was -2.5% (inactive).

As for `O=C(Nc1ccccc1Cl)Nc1cccc2cccnc12`, the inhibition was 3.4% (inactive).

As for `COC(=O)CNC(=O)c1ccccc1F`, the inhibition is -2.1% (inactive).

Take `Cc1ccc(CS(=O)(=O)c2ncc(Cl)c(C(=O)Nc3nnc(C)s3)n2)cc1`: the inhibition was 83.7% (active).

Take `N#CCc1ccc(NC(=O)c2ccccc2C(=O)Nc2ccc(CC#N)cc2)cc1`: the inhibition is -5.3% (inactive).

As to `Cc1ccc(/C=N/NC(=O)COc2ccccc2-c2ccccc2)cc1`, the inhibition is 85.6% (active).

Regarding `COc1ccc2c(c1OC)C(=O)OC2Nc1nc(-c2ccccc2)cs1` (stereo not drawn), the inhibition is 21.9% (active).

Take `COCCNc1ncnc2c1nc1n2CCCC1`: the inhibition is 2.4% (inactive).

In the case of `O=C(Nc1ccc(Br)cn1)c1ccc([N+](=O)[O-])o1`, the inhibition was 16.7% (inactive).

As for `CC(C)C(=O)NCC(c1cccs1)S(=O)(=O)c1ccc(F)cc1` (stereo not drawn), the inhibition is 7.2% (inactive).

`COC(=O)COc1ccc2c(=O)c(Oc3ccccc3Br)coc2c1`: the inhibition was 5.7% (inactive).

On to `NS(=O)(=O)c1cccc(NC(=O)CSc2nc3ccccc3n2-c2ccccc2)c1`, for which the inhibition is -1.5% (inactive).

With `O=C(Nc1nnc(C2CC2)s1)c1cc(Cl)sc1Cl`, the inhibition is 0.1% (inactive).

As for `Cc1ccc(NS(=O)(=O)c2ccc(C(C)(C)C)cc2)cn1`, the inhibition is -0.9% (inactive).

With `CCOCCCNc1nc(-c2ccccc2)nc2ccccc12`, the inhibition is -4% (inactive).

As to `O=C(Nc1cccnc1Cl)c1cc(-c2ccccc2O)on1`, the inhibition was -3.1% (inactive).

On to `COc1ccc(C(=O)NN(C)c2nc(-c3ccccc3)cc(C)c2S(C)(=O)=O)cc1`, for which the inhibition is 1% (inactive).

Turning to `Cc1ccc(S(=O)(=O)C2(S(=O)(=O)c3ccc(C)cc3)CCCC2)cc1`, the inhibition was 45.6% (active).

For `Cc1oc2cc3oc(=O)ccc3cc2c1C`, the inhibition was 3.1% (inactive).

As for `Cc1cc(C)n(-c2nc(C(F)(F)F)nc3ccccc23)n1`, the inhibition is 5.6% (inactive).

In the case of `O=C(NC(Nc1nc2ccc([N+](=O)[O-])cc2s1)(C(F)(F)F)C(F)(F)F)c1ccccc1`, the inhibition is 28% (active).

As for `CCc1ccc(CN(C)C(=O)C2CCC(=O)N(Cc3cccc(OC)c3)C2)nc1` (stereo not drawn), the inhibition was 5.8% (inactive).

Regarding `C[C@@H]1C[C@@H]2O[C@H]2/C=C\C=C\C(=O)Cc2c(Cl)c(O)cc(O)c2C(=O)O1`, the inhibition was 44.5% (active).

As for `CCc1ccc(OCC2c3cc(OC)c(OC)cc3CCN2C(C)=O)cc1` (stereo not drawn), the inhibition is 9% (inactive).

Consider `Cc1ccc(C2CC(=O)NC(SCC(=O)OCc3ccccc3)=C2C#N)o1` (stereo not drawn), for which the inhibition is -14.2% (inactive).

For `Oc1cccc(/C=N/Nc2ccc(Cl)nn2)c1O`, the inhibition was 99.5% (active).

With `CCN(Cc1nc2ccccc2c(=O)[nH]1)Cc1cc(=O)oc2cc(C)c(C)cc12`, the inhibition was 2% (inactive).

With `CC(C)(C)c1cc[n+](-c2[nH]c(=O)sc2/C=N/N=C(\[O-])c2ccccc2)cc1`, the inhibition was 4.2% (inactive).

For `CC1(C)Cc2cccc(OCC(=O)N3CCN(c4ccc([N+](=O)[O-])cc4)CC3)c2O1`, the inhibition is 4.2% (inactive).

`NS(=O)(=O)c1cccnc1Nc1cccc(Cl)c1`: the inhibition is -0.6% (inactive).

Turning to `CC(=O)Nc1c2c(nn1-c1ccc(C)cc1C)CS(=O)C2` (stereo not drawn), the inhibition is -0.7% (inactive).
